# PubChem BioAssay AID778 (Sanford-Burnham Center for Chemical Genomics, 2007)
# Screen size: about 96,000 compounds; about 20,000 (21%) were called active.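 How the source made its calls: active means CYP2C19 inhibition above a set limit at 5 µM in the primary screen (cut at about 50% in these data); inactive means the rest.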 The list is a sample of the results.
# Target: Cytochrome P450 2C19 (Homo sapiens) (UniProt P33261)
# Assay: blockers of cytochrome P450 2C19 activity – biochemical, luminescence, ADME assay, primary screen (AID 778);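 further: plate controls were negative control wells for no effect and 2.5 mM tranylcypromine positive control for full effect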
# Conditions: CYP2C19 Supersomes, luciferin-H EGE luminescence, 30 min; at 5 µM; active compounds read high
# Cytochrome P450 2C19 (Homo sapiens), sequence (P33261 whole entry, looked up): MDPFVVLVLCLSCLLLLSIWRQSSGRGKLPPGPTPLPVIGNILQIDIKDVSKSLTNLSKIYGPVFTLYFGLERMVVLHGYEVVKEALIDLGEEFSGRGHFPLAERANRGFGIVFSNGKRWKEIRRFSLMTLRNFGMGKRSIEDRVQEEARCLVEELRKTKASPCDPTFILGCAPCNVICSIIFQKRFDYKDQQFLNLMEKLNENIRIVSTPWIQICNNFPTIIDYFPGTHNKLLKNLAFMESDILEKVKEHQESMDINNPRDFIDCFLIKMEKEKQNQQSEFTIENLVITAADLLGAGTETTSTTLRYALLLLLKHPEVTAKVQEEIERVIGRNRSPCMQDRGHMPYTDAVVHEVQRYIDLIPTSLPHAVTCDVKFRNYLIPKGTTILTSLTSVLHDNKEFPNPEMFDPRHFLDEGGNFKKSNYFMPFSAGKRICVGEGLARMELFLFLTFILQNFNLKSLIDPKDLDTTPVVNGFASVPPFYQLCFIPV
row,Compound,inhibition
1,CC(=O)Oc1cc2c(C(=O)NCCN3CCOCC3)c(C)oc2c2ccccc12,34.2% (inactive)
2,COc1ccc(Nc2oc(-c3ccccc3Cl)nc2C#N)cc1,1.2% (inactive)
3,O=C(OCc1nnc(-c2ccccc2)o1)c1ccc2c(c1)C(=O)N(CCc1ccccc1)C2=O,0.5% (inactive)
4,Cc1cccc(N2CCN(S(=O)(=O)c3ccc4[nH]c(=O)c(=O)[nH]c4c3)CC2C)c1 (stereo unspecified),19.7% (inactive)
5,CC(CCO)Nc1nc2c([nH]1)c(=O)n(C)c(=O)n2C (stereo unspecified),0.9% (inactive)
6,COC(=O)C1=C(C)Nc2ncnn2C1c1ccco1 (stereo unspecified),-5.4% (inactive)
7,COc1ccccc1N1CCN(C(=O)CSc2nnc(-c3ccoc3C)o2)CC1,17.4% (inactive)
8,O=C(O)c1ccc(COCC(F)(F)F)cc1,-5.4% (inactive)
9,Cc1ccc(C)c2[nH]c(=O)c(CCNC(=O)CC(C)C)cc12,29.7% (inactive)
10,CCN(CC)P(=O)(/C(Cl)=C\Nc1c(C)n(C)n(-c2ccccc2)c1=O)N(CC)CC,-1.6% (inactive)
11,CN(CC(=O)NC1CCCCC1)S(=O)(=O)c1cccc2cccnc12,57.6% (active)
12,CC(C)(O)C#Cc1ccc(C(=O)N2CCC(C(N)=O)(N3CCCCC3)CC2)cc1,14.8% (inactive)
13,Cn1c(=NC(=O)c2cnccn2)sc2ccccc21,-2.4% (inactive)
14,CN1C(=O)c2ccc(NC(=O)C3CCCCC3)cc2C1=O,-0.4% (inactive)
15,CC1(C)Cc2c(sc3nc(SCC(=O)NCc4ccccc4)n(-c4ccccc4)c(=O)c23)CS1,1.8% (inactive)
16,CC(=C1C(=O)c2ccccc2C1=O)N1CCN(c2ccccn2)CC1,13.1% (inactive)
17,Cn1c(N)c(C(=O)COC(=O)C23CC4CC(CC(C4)C2)C3)c(=O)n(C)c1=O,13.1% (inactive)
18,O=C1CC(Sc2ncn[nH]2)C(=O)N1c1ccccc1 (stereo unspecified),14.1% (inactive)
19,CC1CCN(c2nc3c(c(=O)[nH]c(=O)n3C)n2CCCc2ccccc2)CC1,18.4% (inactive)
20,COc1ccc(-c2cc(C3CCN(c4ncccc4[N+](=O)[O-])CC3)[nH]n2)cc1,84.8% (active)
21,O=C(OCC(=O)N1CCCC1)c1ccco1,0.8% (inactive)
22,COc1ccccc1N1CCN(C(=O)c2c(-c3c(Cl)cccc3Cl)noc2C)CC1,78.9% (active)
23,O=C(NCCc1ccc2c(c1)OCCO2)c1cc2ccccc2o1,41.2% (inactive)
24,COc1ccc(NC(=O)CSc2nc(NS(=O)(=O)c3ccc(C)cc3)cc(=O)[nH]2)cc1,85.4% (active)
25,O=S(=O)(c1cccc2nonc12)N1CCN(c2cccc(Cl)c2)CC1,1.5% (inactive)
26,COc1ccc(CCNC(=O)C2CCN(c3nn4c(=O)cc(C)nc4s3)CC2)cc1OC,-7% (inactive)

row,Compound,inhibition
1,Cc1ccc(NC(=O)Cn2nc(C)c3ccccc3c2=O)c(C)c1,56.1% (active)
2,COC(=O)c1ccc(C2CC(=O)Nc3cc(OC)c(OC)cc32)cc1 (stereo unspecified),36.1% (inactive)
3,CCC(C)NC(=O)CSC1=Nc2ccccc2C2=NC(CCC(=O)NCc3ccco3)C(=O)N12 (stereo unspecified),6.1% (inactive)
4,CC1CCCC(C)N1C(=O)CN1CCN(c2nc(-c3ccc(F)cc3)cs2)CC1 (stereo unspecified),7.4% (inactive)
5,Cc1cc(=O)oc(C)c1C(=O)NCc1ccc(F)cc1,33.5% (inactive)
6,CC(C)CC(=O)Nc1cc(C(F)(F)F)ccc1N1CCOCC1,32.1% (inactive)
7,CC(C)NC(=O)c1ccc(Sc2ccccc2)c([N+](=O)[O-])c1,36.8% (inactive)
8,COC(=O)c1ccc(NC(=O)Nc2ccc(C)cc2)cc1,2.9% (inactive)
9,COc1ccc(C2CC(c3ccc(Cl)cc3Cl)Nc3nc(N)nn32)cc1OC (stereo unspecified),-12.5% (inactive)
10,COc1cccc(NC(=O)CN(C)S(=O)(=O)c2ccc(C)cc2)c1,78.9% (active)
11,CCOCCCNC(=O)Cc1cc(=O)[nH]c(=O)[nH]1,-18.9% (inactive)
12,O=C(CCN1C(=O)c2ccccc2C1=O)Nc1cccc(F)c1,78% (active)
13,COC(=O)NC1(C(F)(F)F)NC(=O)N(C2CCCCC2)C1=O (stereo unspecified),7.3% (inactive)
14,Cc1ccc(SCC2=NNC(=O)C2)cc1,7.6% (inactive)
15,COc1cccc2sc(Nc3nc(C)c(C(C)=O)s3)nc12,12.5% (inactive)
16,CCCC(=O)Nc1cccc(-c2cn3ccsc3n2)c1,-11.8% (inactive)
17,COc1ccc(CCN(C)CCN2C(=O)c3ccccc3C2=O)cc1OC,2.8% (inactive)
18,CCOC(=O)/C(C#N)=C/c1ccc(OCC(=O)Nc2ccccc2)c(OC)c1,4.1% (inactive)
19,Cc1cccc(NC(=O)c2ccccc2NC(=O)C(C)(C)C)n1,30.7% (inactive)
20,CN1CCN(CCCNC(=O)c2cc3c(=O)oc4ccccc4c3s2)CC1,-1.6% (inactive)
21,CCOC(=O)N1CCN(Cc2nc(N)nc(Nc3ccc(C)cc3)n2)CC1,36.2% (inactive)
22,CC(=O)CSc1nnc(CSc2ncccn2)n1C1CCCCC1,-8.3% (inactive)
23,COc1ccc(C(=O)Nc2ccc(F)cc2F)cc1,12.1% (inactive)
24,CCOc1c2ccc(C(=O)NC3CCCc4ccccc43)cc2nn1CC (stereo unspecified),29.9% (inactive)
25,CC(=O)NS(=O)(=O)c1ccccc1,4.6% (inactive)
26,COc1ccc(F)cc1S(=O)(=O)Nc1ccc2c(c1)OCO2,69.4% (active)

row,Compound,inhibition
1,Cc1noc(/C=C/c2ccco2)c1S(=O)(=O)N1CCC(C(=O)N2CCc3ccccc32)CC1,24.1% (inactive)
2,CCCOc1ccc(CN(CCO)CCO)cc1C(=O)OC,0.9% (inactive)
3,CCN(CC)CCn1c2ccc(Cl)cc2c2nc(C)sc21,49.4% (inactive)
4,FC(F)(F)c1cccc(-c2cc3ccccc3nc2N2CCCC2)c1,16.1% (inactive)
5,COc1ccccc1OCCC(=O)OCC(=O)NC(=O)NC(C)(C)C,14.2% (inactive)
6,C=CCn1c(C(C)NC(=O)CC)nc2ccccc21 (stereo unspecified),-3.9% (inactive)
7,Cc1ccn2cc(C(=O)NC3CCN(Cc4ccccc4)CC3)nc2c1,11.4% (inactive)
8,CSc1ncccc1C(=O)OCC(=O)N1CCOCC1,3.2% (inactive)
9,O=C(CSc1nnc(-c2ccncc2)n1C1CCCCC1)Nc1ccccc1,45% (inactive)
10,Cn1sc(NC(=O)c2ccccc2)nc1=O,0.2% (inactive)
11,Cn1c(C(=O)OC(C(=O)NC2CCCCC2)c2ccccn2)cc2sccc21 (stereo unspecified),67.2% (active)
12,Cc1nnc2sc(-c3ccco3)nn12,-0.9% (inactive)
13,Cc1ccc(C(=O)Nc2ccc3c(c2)OCO3)cc1S(=O)(=O)N1CCCCC1,92.3% (active)
14,O=C1Nc2ccc(Br)cc2/C1=N/N=C/C1=C(N2CCOCC2)C(=C\c2ccccc2)/CC1,-1.8% (inactive)
15,COC(=O)C1C(=O)CC(C)(O)C(C(=O)OC)C1c1ccc2c(c1)OCO2 (stereo unspecified),29.1% (inactive)
16,Cc1nc(SCC(=O)N2CCc3ccccc3C2)c2c(C)c(C)sc2n1,20% (inactive)
17,Cc1ccc(Cn2ccc(NC(=O)c3cc(C(C)C)on3)n2)cc1,97.2% (active)
18,Cc1cc(C)c2nc(NC(=O)C3CCCO3)sc2c1 (stereo unspecified),14.4% (inactive)
19,CS(=O)(=O)N1CCN(c2cccc(Cl)n2)CC1,46.3% (inactive)
20,COc1cc(/C=N/O)cc(Br)c1OCc1cccc(Cl)c1,4.4% (inactive)
21,Cc1ccc(-c2n[nH]c(=S)n2/N=C/c2cc3c(cc2[N+](=O)[O-])OCO3)cc1,0.8% (inactive)
22,CCOc1ccc(CNC(=O)C2CC(=O)N(C3CCCC3)C2)cc1OC (stereo unspecified),-8% (inactive)
23,Cc1cc(=O)oc2ccc(OCC(=O)O)cc12,3.3% (inactive)
24,Cc1cc(C)nc(NC2=NCC(=O)N2c2ccc(Cl)cc2)n1,4.3% (inactive)
25,COCC(=O)Nc1ccc(Br)cc1,13% (inactive)
26,Cc1csc(NC(=O)C2CCCN2C(=O)OCC(C)C)n1 (stereo unspecified),29.2% (inactive)

row,Compound,inhibition
1,c1cc(-c2nn[nH]n2)ccc1CN1CCCCC1,-11.4% (inactive)
2,CCn1cc(C(=O)NCc2ccc(OC)cc2OC)c(=O)c2ccc(C)nc21,66.3% (active)
3,Cc1cccc(N(CC(=O)N=Nc2c(O)[nH]c3ccccc23)S(C)(=O)=O)c1C,33.6% (inactive)
4,O=C1NC(c2ccncc2)Nc2sc3c(c21)CCCC3 (stereo unspecified),82.8% (active)
5,COCCNC(=O)COc1ccc(C)c(C)c1,-3.5% (inactive)
6,CCc1ccc(NC(=O)CSc2nnc(-c3cnccn3)n2Cc2ccco2)cc1,21.4% (inactive)
7,Cn1c(CNc2nc(-c3ccccc3)cs2)nnc1SCC(=O)c1ccccc1,86.5% (active)
8,Cc1cc(=O)oc(C)c1C(=O)Nc1cnc2ccccc2c1,0.8% (inactive)
9,Cc1ccc(-c2nc(COC(=O)c3c(C)noc3C)cs2)cc1,54% (active)
10,CCOC(=O)c1ccc2c(c1)nc(SCC(=O)NC(C)C)n2CC,85.7% (active)
11,COc1ccc(-c2nnn(CC(=O)N(CCO)C(C(=O)NC3CCCC3)c3ccc(F)cc3)n2)cc1 (stereo unspecified),7.8% (inactive)
12,O=C(/C=C/Nc1ccccc1OC(F)(F)F)C(F)(F)F,18% (inactive)
13,COc1ccc(C(=O)NNC(=O)c2cnccn2)cc1[N+](=O)[O-],11.1% (inactive)
14,CC1CCN(C(=O)CN(c2ccc(Oc3ccccc3)cc2)S(C)(=O)=O)CC1,28.4% (inactive)
15,Cc1cccc(N2CCN(C(=O)c3cnn4c(C(F)F)cc(-c5ccccc5)nc34)CC2)c1C,51% (active)
16,COc1ccc(Br)cc1CN1CCN(C(=O)c2cccc(OC)c2OC)CC1,74% (active)
17,CCOC(=O)N1CCC(NC(=O)COc2cc(=O)n(C)c3ccccc23)CC1,-16.3% (inactive)
18,c1ccc2cc3[nH]c(CN4CCCCC4)nc3cc2c1,82.7% (active)
19,COc1ccc(OC)c(NC(=O)CSc2nc(N)c(-c3ccccc3)c(=O)[nH]2)c1,11.1% (inactive)
20,Cn1c(SCC(=O)C(C)(C)C)nnc1-c1ccccn1,33.5% (inactive)
21,NC(=O)c1ccccc1NC(=O)c1ccccc1F,-8.5% (inactive)
22,CCC1CCCCN1CCNS(=O)(=O)c1ccc2c(c1)CCN2C(C)=O (stereo unspecified),-3.7% (inactive)
23,Cc1ccccc1NC(=O)Cc1nnc(SCC(=O)N2CCN(c3ccccc3)CC2)n1C,26.9% (inactive)
